This is part of a sample that, as a whole, favours compounds with a hit. Of some 79,000 tested, about 15% had one in any assay. Calls of active or inactive are those of the source. No stated cut-off is given here; in the data, active means growth inhibition above about 70%; inactive means the rest.
Tests used:
[1] = NCI Yeast Anticancer Drug Screen. Data for the rad52 strain (AID 147);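 further: 0% = growth of vehicle-treated control cultures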; details: S. cerevisiae rad52 mutant growth inhibition, active compounds read high
Outline: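 Here a repair-compromised yeast strain receives each compound; its growth is then quantified and normalised to vehicle-only controls.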

[2] = NCI Yeast Anticancer Drug Screen. Data for the wt1 strain (AID 149);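 further: 0% = growth of vehicle-treated wt1 cultures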; details: S. cerevisiae wt1 strain (SPY 50644) growth inhibition, active compounds read high
Outline: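 wt1 strain grown with compound or vehicle; inhibition taken from the growth difference.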

[3] = NCI Yeast Anticancer Drug Screen. Data for the rad50EPP+ strain (AID 151);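 further: 0% = growth of vehicle-treated control cultures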; details: S. cerevisiae rad50 mutant strain, active compounds read high
Outline: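 Read-out is yeast growth inhibition relative to vehicle; cells used were the rad50EPP+ strain.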

[4] = NCI Yeast Anticancer Drug Screen. Data for the mgt1 strain (AID 153); details: S. cerevisiae mgt1 mutant growth inhibition, active compounds read high
Outline: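 Measured: inhibition of mgt1 yeast growth by compound, normalized to vehicle-treated cultures.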

[5] = NCI Yeast Anticancer Drug Screen. Data for the rad50 strain (AID 155);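 further: 0% = growth of vehicle-only cultures of the same strain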; details: S. cerevisiae rad50 strain growth inhibition, active compounds read high
Outline: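 DNA repair mutant yeast, compound exposure, growth read-out; inhibition is taken relative to vehicle.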

[6] = NCI Yeast Anticancer Drug Screen. Data for the mec2-1 strain (AID 157); details: S. cerevisiae mec2-1 strain, active compounds read high
Outline: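 Using mec2-1 yeast: add compound, measure growth, express inhibition versus vehicle-treated cultures.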

[7] = NCI Yeast Anticancer Drug Screen. Data for the rad14 strain (AID 159);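 further: 0% = growth of vehicle-treated control cultures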; details: S. cerevisiae rad14 strain growth inhibition, active compounds read high
Outline: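 DNA repair-defective yeast, compound-exposed; % growth inhibition derived by comparison with vehicle-treated controls.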

[8] = NCI Yeast Anticancer Drug Screen. Data for the sgs1 mgt1 strain (AID 161);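 further: 0% = growth of cultures given vehicle only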; details: S. cerevisiae sgs1 mgt1 strain, active compounds read high
Outline: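 This yeast growth screen uses a strain with defined DNA-repair lesions; compound-treated growth is compared with vehicle-treated growth.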

[9] = NCI Yeast Anticancer Drug Screen. Data for the CLN2oe strain (AID 163);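 further: 0% = growth of vehicle-only control cultures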; details: S. cerevisiae CLN2oe strain, active compounds read high
Outline: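 Whole-cell yeast growth assay. A strain engineered for altered cell-cycle control received compound, and inhibition relative to vehicle-treated cultures was recorded.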

[10] = NCI Yeast Anticancer Drug Screen. Data for the cln2 rad14 strain (AID 165);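 further: 0% = growth equal to vehicle treated cultures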; details: S. cerevisiae cln2 rad14 strain, active compounds read high
Outline: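 Yeast strain cln2 rad14, bearing defects in cell cycle control and DNA repair, serves as the test system; values reflect growth inhibition compared with vehicle.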

[11] = NCI Yeast Anticancer Drug Screen. Data for the bub3 strain (AID 167); details: S. cerevisiae bub3 mutant strain, active compounds read high
Outline: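 In this screen, a yeast mutant lacking normal mitotic checkpoint function is challenged with compound. Relative growth versus vehicle gives the inhibition value.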

[12] = NCI Yeast Anticancer Drug Screen. Data for the wt2 strain (AID 169);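 further: 0% = growth of vehicle-treated yeast cultures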; details: S. cerevisiae wt2 strain growth inhibition, active compounds read high
Outline: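 Treated yeast vs. vehicle-treated yeast: growth inhibition determined.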

[13] = NCI Yeast Anticancer Drug Screen. Data for the mlh1 strain (AID 171);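 further: 0% = growth of vehicle-treated control cultures of the same strain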; details: S. cerevisiae mlh1 strain growth inhibition, active compounds read high
Outline: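 A yeast strain with a defined genetic lesion serves as the test organism. Cultures receive compound or vehicle, and growth is measured.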

[14] = NCI Yeast Anticancer Drug Screen. Data for the sgs1 strain (AID 173);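 further: 0% = growth of vehicle-only control cultures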; details: S. cerevisiae sgs1 mutant, active compounds read high
Outline: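 A genetically defined yeast mutant is incubated with the test compound, and its growth is compared to that of the same strain given vehicle.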

[15] = NCI Yeast Anticancer Drug Screen. Data for the mlh1 rad18 strain (AID 175); details: S. cerevisiae mlh1 rad18 strain growth inhibition, active compounds read high
Outline: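 Steps: expose repair-defective yeast to compound; measure growth; express inhibition against vehicle-treated controls.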

[16] = NCI Yeast Anticancer Drug Screen. Data for the rad18 strain (AID 177); details: S. cerevisiae rad18 mutant growth inhibition, active compounds read high
Outline: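 Measured value is growth inhibition of a yeast strain bearing a DNA repair alteration, referenced to vehicle-treated cells.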

[17] = at 5.0 µM (retest, dose inferred, filed as 0.5)
[18] = at 50.0 µM (retest, dose inferred, filed as 5.0)

Measured: growth inhibition

COc1ccc(C2c3cc4c(cc3OC(C)(O)C2C)OCO4)c(OC)c1 (stereo unspecified)
inactive: [1]; at 1.2 µM -1% | [1]; at 3.7 µM 1% | [1]; at 11.0 µM 3% | [1]; at 33.0 µM 10% | [2]; at 1.2 µM -1% | [2]; at 3.7 µM 3% | [2]; at 11.0 µM -2% | [2]; at 33.0 µM -2% | [3]; at 1.2 µM 6% | [3]; at 3.7 µM 7% | [3]; at 11.0 µM 12% | [3]; at 33.0 µM 7% | [3]; at 100.0 µM 4% | [4]; at 1.2 µM -5% | [4]; at 3.7 µM -6% | [4]; at 11.0 µM -4% | [4]; at 33.0 µM -2% | [5]; at 1.2 µM 0% | [5]; at 3.7 µM 1% | [5]; [17] 2% | [5]; at 11.0 µM 0% | [5]; at 33.0 µM 9% | [5]; [18] 66% | [6]; at 1.2 µM 3% | [6]; at 3.7 µM 8% | [6]; [17] 4% | [6]; at 11.0 µM 9% | [6]; at 33.0 µM 15% | [6]; [18] 63% | [7]; at 1.2 µM -3% | [7]; at 3.7 µM -4% | [7]; at 11.0 µM -4% | [7]; at 33.0 µM 1% | [8]; [17] 4% | [9]; at 1.2 µM -6% | [9]; at 3.7 µM -12% | [9]; at 11.0 µM -2% | [9]; at 33.0 µM 4% | [10]; [17] 5% | [10]; [18] 51% | [11]; at 1.2 µM -4% | [11]; at 3.7 µM -1% | [11]; [17] -4% | [11]; at 11.0 µM 1% | [11]; at 33.0 µM 6% | [11]; [18] 67% | [11]; at 50.0 µM 43% | [12]; at 1.2 µM -2% | [12]; at 3.7 µM 0% | [12]; at 11.0 µM -2% | [12]; at 33.0 µM 1% | [13]; at 1.2 µM 3% | [13]; at 3.7 µM 2% | [13]; at 11.0 µM 3% | [13]; at 33.0 µM 6% | [14]; at 1.2 µM 2% | [14]; at 3.7 µM 2% | [14]; at 11.0 µM 4% | [14]; at 33.0 µM 18% | [15]; [17] -6% | [16]; at 1.2 µM 1% | [16]; at 3.7 µM -2% | [16]; at 11.0 µM 1% | [16]; at 33.0 µM 15%
active: [1]; at 100.0 µM 96% | [2]; at 100.0 µM 83% | [4]; at 100.0 µM 89% | [5]; at 50.0 µM 95.5% | [5]; at 100.0 µM 98% | [6]; at 50.0 µM 94% | [6]; at 100.0 µM 94% | [7]; at 100.0 µM 98% | [8]; [18] 70% | [8]; at 50.0 µM 84.5% | [9]; at 100.0 µM 82% | [10]; at 50.0 µM 89.3% | [11]; at 100.0 µM 95% | [12]; at 100.0 µM 97% | [13]; at 100.0 µM 96% | [14]; at 100.0 µM 98% | [15]; [18] 81% | [15]; at 50.0 µM 93.5% | [16]; at 100.0 µM 97%

COc1cc(C2c3cc4c(cc3OC(NNc3ccccc3)C2C)OCO4)cc(OC)c1OC (stereo unspecified)
inactive: [1]; at 1.2 µM 36% | [1]; at 3.7 µM 44% | [1]; at 11.0 µM 59% | [2]; at 1.2 µM 16% | [2]; at 3.7 µM 9% | [2]; at 11.0 µM 19% | [3]; at 1.2 µM 39% | [3]; at 3.7 µM 42% | [3]; at 11.0 µM 48% | [3]; at 33.0 µM 47% | [3]; at 100.0 µM 67% | [4]; at 1.2 µM 13% | [4]; at 3.7 µM 23% | [4]; at 11.0 µM 26% | [5]; at 1.2 µM 23% | [5]; at 3.7 µM 33% | [5]; [17] 14% | [5]; at 11.0 µM 52% | [5]; at 50.0 µM 12.3% | [6]; at 1.2 µM 2% | [6]; at 3.7 µM 5% | [6]; [17] 10% | [6]; at 11.0 µM 16% | [6]; at 33.0 µM 63% | [6]; at 50.0 µM 40.5% | [7]; at 1.2 µM -2% | [7]; at 3.7 µM 1% | [7]; at 11.0 µM 29% | [7]; at 33.0 µM 52% | [8]; [17] -4% | [8]; at 50.0 µM 20.6% | [9]; at 1.2 µM 41% | [9]; at 3.7 µM 40% | [9]; at 11.0 µM 46% | [10]; [17] 17% | [10]; at 50.0 µM 53% | [11]; at 1.2 µM 7% | [11]; at 3.7 µM 20% | [11]; [17] 19% | [12]; at 1.2 µM -2% | [12]; at 3.7 µM -13% | [12]; at 11.0 µM 41% | [13]; at 1.2 µM 16% | [13]; at 3.7 µM 23% | [13]; at 11.0 µM 24% | [13]; at 33.0 µM 26% | [13]; at 100.0 µM 30% | [14]; at 1.2 µM 29% | [14]; at 3.7 µM 37% | [14]; at 11.0 µM 34% | [15]; [17] 36% | [16]; at 1.2 µM 52% | [16]; at 3.7 µM 56% | [16]; at 11.0 µM 64%
active: [1]; at 33.0 µM 93% | [1]; at 100.0 µM 75% | [2]; at 33.0 µM 74% | [2]; at 100.0 µM 94% | [4]; at 33.0 µM 82% | [4]; at 100.0 µM 89% | [5]; at 33.0 µM 92% | [5]; [18] 96% | [5]; at 100.0 µM 73% | [6]; [18] 96% | [6]; at 100.0 µM 91% | [7]; at 100.0 µM 75% | [8]; [18] 97% | [9]; at 33.0 µM 89% | [9]; at 100.0 µM 79% | [10]; [18] 95% | [11]; at 11.0 µM 73% | [11]; at 33.0 µM 89% | [11]; [18] 94% | [11]; at 50.0 µM 88.2% | [11]; at 100.0 µM 83% | [12]; at 33.0 µM 96% | [12]; at 100.0 µM 90% | [14]; at 33.0 µM 88% | [14]; at 100.0 µM 94% | [15]; [18] 94% | [15]; at 50.0 µM 77% | [16]; at 33.0 µM 94% | [16]; at 100.0 µM 84%

c1ccc2c(c1)-c1nc3ccccc3cc1C2N1CCOCC1 (stereo unspecified)
active: [3]; at 100.0 µM 77% | [5]; at 50.0 µM 72.7% | [8]; at 50.0 µM 70.5%
inactive: [1]; at 1.2 µM -2% | [1]; at 3.7 µM 1% | [1]; at 11.0 µM 4% | [1]; at 33.0 µM 8% | [1]; at 100.0 µM 16% | [2]; at 1.2 µM 1% | [2]; at 3.7 µM 2% | [2]; at 11.0 µM 4% | [2]; at 33.0 µM 2% | [2]; at 100.0 µM 5% | [3]; at 1.2 µM 6% | [3]; at 3.7 µM 25% | [3]; at 11.0 µM 51% | [3]; at 33.0 µM 68% | [4]; at 1.2 µM 0% | [4]; at 3.7 µM -1% | [4]; at 11.0 µM -1% | [4]; at 33.0 µM 3% | [4]; at 100.0 µM 17% | [5]; at 1.2 µM 0% | [5]; at 3.7 µM -1% | [5]; [17] -6% | [5]; at 11.0 µM 10% | [5]; at 33.0 µM 9% | [5]; [18] 55% | [5]; at 100.0 µM 17% | [6]; at 1.2 µM 1% | [6]; at 3.7 µM 1% | [6]; [17] 4% | [6]; at 11.0 µM 2% | [6]; at 33.0 µM 5% | [6]; [18] 8% | [6]; at 50.0 µM 13.2% | [6]; at 100.0 µM 17% | [7]; at 1.2 µM 0% | [7]; at 3.7 µM 0% | [7]; at 11.0 µM -1% | [7]; at 33.0 µM -4% | [7]; at 100.0 µM 21% | [8]; [17] -13% | [8]; [18] 65% | [9]; at 1.2 µM -6% | [9]; at 3.7 µM -2% | [9]; at 11.0 µM -10% | [9]; at 33.0 µM -8% | [9]; at 100.0 µM -3% | [10]; [17] -32% | [10]; [18] 13% | [10]; at 50.0 µM 3.95% | [11]; at 1.2 µM 3% | [11]; at 3.7 µM 6% | [11]; [17] 7% | [11]; at 11.0 µM -17% | [11]; at 33.0 µM 29% | [11]; [18] 34% | [11]; at 50.0 µM 49.2% | [11]; at 100.0 µM 27%

Reference: PubChem BioAssay (NCI)
